According to PubChem BioAssay (NCATS):
Unmarked numbers belong to inactive results. Results filed as inconclusive are left out. Active and inactive are the calls of the source. Unless noted, calls come from the whole dose curve.

Molecular target: Glucocorticoid receptor (Homo sapiens) (UniProt P04150)
Assay: GR-EFC Redistribution (AID 451); note: potency is the fitted concentration of half-maximal effect
Conditions: CHO-K1 GR-EFC translocation, beta-gal luminescence, 2 h
In short: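 CHO-K1 cells stably expressing nuclear-localized β-gal enzyme acceptor and GR fused C-terminally to the enzyme donor fragment; ligand-driven nuclear translocation restores β-gal by complementation. Compounds titrated up to 46 uM final, 2 h at 37 °C; luminescence read.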

Glucocorticoid receptor (Homo sapiens), sequence (P04150 whole entry, looked up): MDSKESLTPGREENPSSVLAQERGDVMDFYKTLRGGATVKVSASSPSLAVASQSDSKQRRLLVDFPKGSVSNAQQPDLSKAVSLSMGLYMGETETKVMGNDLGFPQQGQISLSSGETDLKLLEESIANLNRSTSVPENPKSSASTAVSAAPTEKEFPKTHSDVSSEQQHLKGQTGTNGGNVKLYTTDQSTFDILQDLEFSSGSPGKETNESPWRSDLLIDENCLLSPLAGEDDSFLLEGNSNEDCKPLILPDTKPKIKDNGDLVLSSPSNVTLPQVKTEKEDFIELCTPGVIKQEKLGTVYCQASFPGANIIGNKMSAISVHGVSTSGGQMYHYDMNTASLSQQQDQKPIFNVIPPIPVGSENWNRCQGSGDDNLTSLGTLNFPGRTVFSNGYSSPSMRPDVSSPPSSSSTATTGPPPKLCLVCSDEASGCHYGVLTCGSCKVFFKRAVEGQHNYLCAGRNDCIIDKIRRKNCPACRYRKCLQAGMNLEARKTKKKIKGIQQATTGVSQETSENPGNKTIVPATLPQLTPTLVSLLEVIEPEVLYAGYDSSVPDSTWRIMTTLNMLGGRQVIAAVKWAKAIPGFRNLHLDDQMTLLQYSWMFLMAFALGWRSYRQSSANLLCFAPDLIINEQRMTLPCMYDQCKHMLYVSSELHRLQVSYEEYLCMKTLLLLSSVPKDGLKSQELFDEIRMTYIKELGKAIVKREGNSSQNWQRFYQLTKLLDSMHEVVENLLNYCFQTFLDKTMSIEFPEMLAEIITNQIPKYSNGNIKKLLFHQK

**Q.** Which Potency does the source give for `O=C(c1cnccn1)N1CCC2(CCCN(c3ncccn3)C2)CC1` here?
**A.** Its Potency is over 46 µM.

**Q.** Which Potency does the source give for `COCCNc1nc(-c2ccccc2C(F)(F)F)nc2ccccc12` here?
**A.** Its Potency is over 46 µM.

**Q.** With `COc1ccc(-n2c(=O)c(-c3cc(F)cc(F)c3)nc3cnc(N4CCNCC4)nc32)cc1` as the compound, how does the Potency read?
**A.** Its Potency is over 46 µM.

**Q.** For `COc1ccc(NC(=O)N2CC3(CCN(C(=O)c4cccc(F)c4)CC3)C2)cc1`, which Potency is on record?
**A.** The Potency was over 46 µM.

**Q.** Which Potency does the source give for `COc1ccc(NC(=O)N2CCCC3(CCN(C(=O)c4cccc(F)c4)CC3)C2)cc1` here?
**A.** The Potency was 29.5 µM (active).

**Q.** How did the Potency turn out when `Oc1cc2c(c(Cl)c1O)CCNC[C@H]2c1ccccc1` was run?
**A.** Its Potency is over 46 µM.

**Q.** How did the Potency turn out when `COc1ccc(Oc2ncc3nc(-c4cccs4)c(=O)n(Cc4cccs4)c3n2)cc1` was run?
**A.** Its Potency is over 46 µM.

**Q.** For `O=c1c(-c2cccs2)nc2cnc(Oc3cccc(Cl)c3)nc2n1C[C@H]1CCCO1`, which Potency is on record?
**A.** The Potency was over 46 µM.

**Q.** Which Potency does the source give for `c1ccc(-c2ccc(N3CCCC4(CCNCC4)C3)cc2)cc1` here?
**A.** Its Potency is over 46 µM.

**Q.** With `COc1cccc(Nc2ncc3nc(-c4ccc(F)cc4)c(=O)n(C[C@H]4CCCO4)c3n2)c1` as the compound, how does the Potency read?
**A.** The Potency was over 46 µM.

**Q.** Which Potency does the source give for `CC(C)NC(=O)N1CC[C@@]2(CCCN(C(=O)c3ccco3)C2)C1` here?
**A.** The Potency was over 46 µM.

**Q.** `O=c1c(-c2ccc(Cl)cc2)nc2cnc(N3CCOCC3)nc2n1C1CC1` was tested. Which Potency did it give?
**A.** The Potency was over 46 µM.

**Q.** Which Potency does the source give for `CN(C)c1ncc2nc(-c3ccccc3)c(=O)n(C3CC3)c2n1` here?
**A.** The Potency was over 46 µM.

**Q.** `O=c1c(-c2ccc(Cl)cc2)nc2cncnc2n1Cc1ccc(F)cc1` was tested. Which Potency did it give?
**A.** The Potency was over 46 µM.

**Q.** `O=C(c1cnccn1)N1CCC2(CC1)CN(Cc1cc(C(F)(F)F)cc(C(F)(F)F)c1)C2` was tested. Which Potency did it give?
**A.** The Potency was over 46 µM.

**Q.** For `COc1cccc(Cn2c(=O)c(C)nc3cnc(OCc4ccccc4)nc32)c1`, which Potency is on record?
**A.** Its Potency is over 46 µM.

**Q.** How did the Potency turn out when `COc1ccc(C(=O)N2CCC3(CCN(C(=O)Nc4cccc(C#N)c4)CC3)CC2)cc1` was run?
**A.** Its Potency is over 46 µM.

**Q.** For `COC(=O)N1CCC2(CCN(C(=O)Nc3cccc(F)c3)CC2)CC1`, which Potency is on record?
**A.** Its Potency is over 46 µM.

**Q.** With `COc1ncc2nc(CCc3ccccc3)c(=O)n(CCC#N)c2n1` as the compound, how does the Potency read?
**A.** Its Potency is over 46 µM.

**Q.** For `CCNc1ncc2nc(-c3cc(F)cc(F)c3)c(=O)n(-c3ccc(OC)cc3)c2n1`, which Potency is on record?
**A.** Its Potency is over 46 µM.

**Q.** With `COc1ccc(Oc2ncc3ncc(=O)n(CCc4ccccc4)c3n2)cc1` as the compound, how does the Potency read?
**A.** Its Potency is over 46 µM.

**Q.** With `O=C(Nc1cccc(F)c1)N1CCCC2(CCN(C(=O)c3cccc(F)c3)CC2)C1` as the compound, how does the Potency read?
**A.** Its Potency is over 46 µM.

**Q.** `O=C(c1cnccn1)N1CCC2(CCCN(c3ccccn3)C2)CC1` was tested. Which Potency did it give?
**A.** Its Potency is over 46 µM.

**Q.** How did the Potency turn out when `O=S(=O)(c1ccccc1)N1CCC2(CCCN(Cc3cc(C(F)(F)F)cc(C(F)(F)F)c3)C2)CC1` was run?
**A.** The Potency was over 46 µM.

**Q.** Which Potency does the source give for `O=C(Oc1ccccc1)N1CCC2(CCCN(c3ncccn3)C2)CC1` here?
**A.** The Potency was over 46 µM.

**Q.** For `COc1cccc(Cn2c(=O)c(CCc3ccccc3)nc3cnc(OC)nc32)c1`, which Potency is on record?
**A.** Its Potency is over 46 µM.

**Q.** With `CCNc1ncc2nc(-c3cc(F)cc(F)c3)c(=O)n(-c3ccccc3)c2n1` as the compound, how does the Potency read?
**A.** Its Potency is over 46 µM.

**Q.** For `CCNc1ncc2nc(-c3ccccc3)c(=O)n(CCc3ccccc3)c2n1`, which Potency is on record?
**A.** The Potency was over 46 µM.

**Q.** Which Potency does the source give for `COc1ccc(Oc2ncc3nc(-c4ccccc4)c(=O)n(Cc4cccs4)c3n2)cc1` here?
**A.** Its Potency is over 46 µM.

**Q.** How did the Potency turn out when `O=c1c(-c2cccs2)nc2cncnc2n1C1CC1` was run?
**A.** Its Potency is over 46 µM.

**Q.** With `COc1ccccc1-c1nc(N(C)Cc2ccco2)c2ccccc2n1` as the compound, how does the Potency read?
**A.** The Potency was over 46 µM.

**Q.** `COCCn1c(=O)c(-c2cccs2)nc2cnc(Oc3cccc(Cl)c3)nc21` was tested. Which Potency did it give?
**A.** The Potency was over 46 µM.

**Q.** `COc1ccccc1CNc1nc(-c2ccc(N(C)C)cc2)nc2ccccc12` was tested. Which Potency did it give?
**A.** The Potency was over 46 µM.

**Q.** For `CCNc1ncc2nc(-c3cccc(C#N)c3)c(=O)n(C)c2n1`, which Potency is on record?
**A.** Its Potency is over 46 µM.

**Q.** How did the Potency turn out when `COc1ccc(NC(=O)N2CCC3(CC2)CCN(C(=O)c2cccc(F)c2)CC3)cc1` was run?
**A.** The Potency was over 46 µM.

**Q.** `O=c1c(-c2ccc(Cl)cc2)nc2cnc(N3CCNCC3)nc2n1Cc1ccc(F)cc1` was tested. Which Potency did it give?
**A.** The Potency was over 46 µM.

**Q.** With `COc1ncc2nc(-c3ccc(Cl)cc3)c(=O)n(CCc3ccccc3)c2n1` as the compound, how does the Potency read?
**A.** The Potency was over 46 µM.

**Q.** Which Potency does the source give for `O=C(c1cccc(F)c1)N1CCC2(CC1)CCN(c1ccc(-c3ccccc3)cc1)CC2` here?
**A.** Its Potency is over 46 µM.

**Q.** How did the Potency turn out when `O=c1cnc2cnc(Nc3ccccc3)nc2n1C[C@H]1CCCO1` was run?
**A.** The Potency was over 46 µM.

Molecular target: Mitogen-activated protein kinase 10 (Mus musculus) (UniProt Q61831)
Assay: JNK3 AlphaScreen Assay (AID 530; active = well fitted curve in either direction with a large enough effect, not every such curve was filed as active;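 note: kinase came from lysate of stimulated human HepG2 cells; signal reports phosphorylation of biotinylated GST-cJun 1-79 at Ser73 with 10 µM ATP; % is set by controls: 0 for no effect and ±100 for the full control effect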)
Conditions: JNK3 lysate, c-Jun phosphorylation; series mostly up to 57.1 µM; activity change, negative = inhibition: at the top concentration
In short: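 Inhibitors reduce antibody binding to phosphorylated biotin-cJun, lowering AlphaScreen luminescence. Lysates from HepG2 cells pre-activated by IL-1beta plus TNF-alpha supplied JNK3; compounds were titrated.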

**Q.** For `O=C(c1cnccn1)N1CCC2(CCCN(c3ncccn3)C2)CC1`, which “activity change, negative = inhibition” value is on record?
**A.** Its value is -2.26%.

**Q.** With `COCCNc1nc(-c2ccccc2C(F)(F)F)nc2ccccc12` as the compound, how does the “activity change, negative = inhibition” value read?
**A.** The value was 3.53%.

**Q.** With `COc1ccc(-n2c(=O)c(-c3cc(F)cc(F)c3)nc3cnc(N4CCNCC4)nc32)cc1` as the compound, how does the “activity change, negative = inhibition” value read?
**A.** The value was 24.5%.

**Q.** How did the “activity change, negative = inhibition” value turn out when `COc1ccc(NC(=O)N2CC3(CCN(C(=O)c4cccc(F)c4)CC3)C2)cc1` was run?
**A.** The value was -8.3%.

**Q.** For `COc1ccc(NC(=O)N2CCCC3(CCN(C(=O)c4cccc(F)c4)CC3)C2)cc1`, which “activity change, negative = inhibition” value is on record?
**A.** Its value is -1.67%.

**Q.** With `Oc1cc2c(c(Cl)c1O)CCNC[C@H]2c1ccccc1` as the compound, how does the “activity change, negative = inhibition” value read?
**A.** The value was -10.9%.

**Q.** For `COc1ccc(Oc2ncc3nc(-c4cccs4)c(=O)n(Cc4cccs4)c3n2)cc1`, which “activity change, negative = inhibition” value is on record?
**A.** The value was 17%.

**Q.** With `COc1cccc(Nc2ncc3nc(-c4ccc(F)cc4)c(=O)n(C[C@H]4CCCO4)c3n2)c1` as the compound, how does the “activity change, negative = inhibition” value read?
**A.** The value was 40.2%.

**Q.** `CC(C)NC(=O)N1CC[C@@]2(CCCN(C(=O)c3ccco3)C2)C1` was tested. Which “activity change, negative = inhibition” value did it give?
**A.** The value was 4.37%.

**Q.** Which “activity change, negative = inhibition” value does the source give for `O=c1c(-c2ccc(Cl)cc2)nc2cnc(N3CCOCC3)nc2n1C1CC1` here?
**A.** Its value is 6.52%.

**Q.** Which “activity change, negative = inhibition” value does the source give for `O=c1c(-c2ccc(Cl)cc2)nc2cncnc2n1Cc1ccc(F)cc1` here?
**A.** The value was -6.49%.

**Q.** With `O=C(c1cnccn1)N1CCC2(CC1)CN(Cc1cc(C(F)(F)F)cc(C(F)(F)F)c1)C2` as the compound, how does the “activity change, negative = inhibition” value read?
**A.** Its value is -0.743%.

**Q.** For `COc1cccc(Cn2c(=O)c(C)nc3cnc(OCc4ccccc4)nc32)c1`, which “activity change, negative = inhibition” value is on record?
**A.** The value was 22.3%.

**Q.** How did the “activity change, negative = inhibition” value turn out when `COC(=O)N1CCC2(CCN(C(=O)Nc3cccc(F)c3)CC2)CC1` was run?
**A.** The value was -29%.

**Q.** `COc1ncc2nc(CCc3ccccc3)c(=O)n(CCC#N)c2n1` was tested. Which “activity change, negative = inhibition” value did it give?
**A.** The value was -3.25%.

**Q.** How did the “activity change, negative = inhibition” value turn out when `CCNc1ncc2nc(-c3cc(F)cc(F)c3)c(=O)n(-c3ccc(OC)cc3)c2n1` was run?
**A.** Its value is -2.33%.

**Q.** Which “activity change, negative = inhibition” value does the source give for `COc1ccc(Oc2ncc3ncc(=O)n(CCc4ccccc4)c3n2)cc1` here?
**A.** Its value is -3.96%.

**Q.** For `O=C(Nc1cccc(F)c1)N1CCCC2(CCN(C(=O)c3cccc(F)c3)CC2)C1`, which “activity change, negative = inhibition” value is on record?
**A.** The value was -16.4%.

**Q.** For `O=C(c1cnccn1)N1CCC2(CCCN(c3ccccn3)C2)CC1`, which “activity change, negative = inhibition” value is on record?
**A.** Its value is 4.95%.

**Q.** With `O=S(=O)(c1ccccc1)N1CCC2(CCCN(Cc3cc(C(F)(F)F)cc(C(F)(F)F)c3)C2)CC1` as the compound, how does the “activity change, negative = inhibition” value read?
**A.** The value was 4.92%.

**Q.** `CCNc1ncc2nc(-c3cc(F)cc(F)c3)c(=O)n(-c3ccccc3)c2n1` was tested. Which “activity change, negative = inhibition” value did it give?
**A.** Its value is 20.4%.

**Q.** Which “activity change, negative = inhibition” value does the source give for `CCNc1ncc2nc(-c3ccccc3)c(=O)n(CCc3ccccc3)c2n1` here?
**A.** The value was 18.5%.

**Q.** With `COc1ccc(Oc2ncc3nc(-c4ccccc4)c(=O)n(Cc4cccs4)c3n2)cc1` as the compound, how does the “activity change, negative = inhibition” value read?
**A.** The value was -0.947%.

**Q.** Which “activity change, negative = inhibition” value does the source give for `O=c1c(-c2cccs2)nc2cncnc2n1C1CC1` here?
**A.** Its value is 3.2%.

**Q.** Which “activity change, negative = inhibition” value does the source give for `COc1ccccc1-c1nc(N(C)Cc2ccco2)c2ccccc2n1` here?
**A.** Its value is -11.7%.

**Q.** `COc1ccccc1CNc1nc(-c2ccc(N(C)C)cc2)nc2ccccc12` was tested. Which “activity change, negative = inhibition” value did it give?
**A.** The value was 3.98%.

**Q.** With `CCNc1ncc2nc(-c3cccc(C#N)c3)c(=O)n(C)c2n1` as the compound, how does the “activity change, negative = inhibition” value read?
**A.** The value was 40.3%.

**Q.** With `COc1ccc(NC(=O)N2CCC3(CC2)CCN(C(=O)c2cccc(F)c2)CC3)cc1` as the compound, how does the “activity change, negative = inhibition” value read?
**A.** Its value is 3.07%.

**Q.** `COc1ncc2nc(-c3ccc(Cl)cc3)c(=O)n(CCc3ccccc3)c2n1` was tested. Which “activity change, negative = inhibition” value did it give?
**A.** The value was 5.7%.

**Q.** With `O=C(c1cccc(F)c1)N1CCC2(CC1)CCN(c1ccc(-c3ccccc3)cc1)CC2` as the compound, how does the “activity change, negative = inhibition” value read?
**A.** The value was -2.73%.
